Results: PubChem BioAssay (Tox21)
Records with an inconclusive call do not appear. The source made the active and inactive calls. Calls come from the whole dose curve; as a rule, active = well fitted cell-killing curve with a large enough effect in the repeat runs; inconclusive = weak or mixed curves; inactive = flat fitted curve, though single readings scatter.

Test: qHTS RealTime-Glo MT Cell Viability Assay in HepG2 cells - 16 hour (AID 1224885); note: nearly all actives have a fitted effect of over 50% in size
Details: RealTime-Glo luminescence; series mostly up to 76.8 µM
Excerpt: U.S. Tox21 Program National Center for Advancing Translational Sciences [NCATS] NIH Chemical Genomics Center [NCGC] U.S. Environmental Protection Agency [EPA] National Institutes of Environmental Health Sciences [NIEHS] National Toxicology Program [NTP] U.S. Food and Drug Administration [FDA] Tox21 Assay Overview: Measure of cell viability is critical in the cell-base assay. Analysis of cell viability is necessary for the characterization of cell responses to cytotoxic drugs and environmental stress. A RealTime-Glo MT Cell Viability Assay to monitor cell viability in real time of continues cell culture during 40 hours of compound treatment was used to screen Tox21 10K library compounds in HepG2 cells. The RealTime-Glo MT Cell Viability Assay is a nonlytic, homogeneous, bioluminescent method to measure cell viability in real time using a simple, plate-based method. The assay involves adding NanoLuc luciferase and a cell-permeant prosubstrate to cells in culture. Viable cells reduce the proprietary prosubstrate to generate a substrate for NanoLuc luciferase. This substrate diffuses from cells into the surrounding culture medium, where it is rapidly used by the NanoLuc Enzyme to produce a luminescent signal. The signal correlates with the number of viable cells, making the assay well suited for cytotoxicity studies.
Tox21 Assay Protocol Summary: The mixture of HepG2 cell suspension and reagents were dispensed at 600cells/6 ul/well in 1536-well tissue culture treated black solid bottom plates using a Multidrop dispenser. After the assay plates were incubated at a 37 C/5% CO2 incubator for 5 hours, 23 nL of compounds dissolved in DMSO, positive and negative controls was transferred to the assay plate by a pintool work station. The plates were incubated at 37 C for 40 hours. The luminescence intensity were measured at 0h, 8h, 16h, 24h, 32h and 40h time points using ViewLux plate reader during compound treatment.
% is set by controls: 0 for no effect and ±100 for the full control effect.

| Structure (SMILES) | outcome | activity change, negative = cytotoxic |
| --- | --- | --- |
| OCCCO | inactive | – |
| CCCN(C1CCN(C(=O)C2CCNCC2)CC1)[C@@H]1CCc2ccc(OC)cc2C1 | inactive | – |
| CC(=O)OCC(=O)[C@@]1(O)CC[C@H]2[C@@H]3CCC4=CC(=O)C=C[C@]4(C)[C@@]3(F)[C@@H](O)C[C@@]21C | inactive | – |
| Cc1ccc(NC(=O)c2ccc(CN3CCN(C)CC3)cc2)cc1Nc1nccc(-c2cccnc2)n1 | inactive | – |
| CNc1ccccc1 | inactive | – |
| CC1=CC(=C(c2ccc(N)cc2)c2ccc(N)cc2)C=CC1=N | – | 0.128% [at 6.97 µM] (inactive) |
| O=C(O)c1cccc(C(=O)O)c1C(=O)O | inactive | – |
| CCCCC(CC)COCCC#N (stereo not given) | inactive | – |
| Cc1nc(C)c(C)nc1C | inactive | – |
| Sc1nc(S)nc(S)n1 | inactive | – |
| CC(C)=CCC[C@H](C)CCO | inactive | – |
| C=CCCC | inactive | – |
| Clc1cc(Cl)c2c(c1)N=C1CCCCCN1C2 | inactive | – |
| COC=O | – | 5.42% [at 6.97 µM] (inactive) |
| COc1ccc(/C=C/S(=O)(=O)NC(=O)c2ccc(C)cc2Cl)cc1 | inactive | – |
| CO[C@@H]1COCC[C@@H]1N[C@@H]1CC[C@@](C(=O)N2CCc3ncc(C(F)(F)F)cc3C2)(C(C)C)C1 | inactive | – |
| O=C1c2ccccc2C(=O)c2c1ccc(O)c2O | inactive | – |
| O=C(c1ccc(Cl)cc1)c1ccc(Cl)cc1 | inactive | – |
| CS(C)=O | inactive | – |
| CC(=O)Nc1ccn(C2COC(COC(=O)c3ccccc3)O2)c(=O)n1 (stereo not given) | inactive | – |

| Structure (SMILES) | outcome | activity change, negative = cytotoxic |
| --- | --- | --- |
| O=[N+]([O-])c1ccccc1CCO | inactive | – |
| CC(O)C(C)O (stereo not given) | inactive | – |
| C=CC(=O)OCCCCCCCCCC | inactive | – |
| CC(C)=CCC/C(C)=C/C=N/O | inactive | – |
| CCCC1CCCC(=O)O1 (stereo not given) | inactive | – |
| CC(=O)Nc1ccccc1O | inactive | – |
| CCCCCCCCNC | inactive | – |
| Nc1ccc(-c2ccc(F)cc2)cc1 | inactive | – |
| CCc1ccc(C(=O)C(C)CN2CCCCC2)cc1 (stereo not given) | inactive | – |
| N#Cc1ccc(CC(=O)c2cccc(C(F)(F)F)c2)cc1 | inactive | – |
| Cc1cc(N)n(-c2ccccc2)n1 | inactive | – |
| CCc1c(C)[nH]c2c1C(=O)C(CN1CCOCC1)CC2 (stereo not given) | inactive | – |
| Clc1nc2ccccc2nc1Cl | inactive | – |
| FC(F)(Cl)C(F)(Cl)Cl | inactive | – |
| Nc1ccc(C(=O)Oc2ccccc2)c(O)c1 | inactive | – |
| CCOc1ccc(NC(C)=O)cc1N | inactive | – |
| CC(=O)CC/C=C(\C)CC/C=C(\C)CC/C=C(\C)CCC=C(C)C | inactive | – |
| CC(O)CN (stereo not given) | inactive | – |
| CCCCCCCCS | inactive | – |
| Nc1nc(Cl)nc2c1ncn2[C@H]1C[C@H](O)[C@@H](CO)O1 | inactive | – |
